In PubChem BioAssay one finds inhibition data, which are given here for 21 compounds.

A number with no mark means an inactive call. How the calls were made is not given here.

In this experiment the target is Pantothenate synthetase (Mycobacterium tuberculosis (strain ATCC 25618 / H37Rv)) (UniProt P9WIL5). Kind of experiment: Recombinant Mtb pantothenate synthetase (PanC) inhibitors, coupled enzyme, confirmatory (AID 375).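 Further: 0% = full reaction with vehicle and 100% = no enzyme background.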 Conditions: coupled enzyme assay; at 10 µM, active compounds read high.
Pantothenate synthetase (Mycobacterium tuberculosis (strain ATCC 25618 / H37Rv)), sequence (P9WIL5 whole entry, looked up): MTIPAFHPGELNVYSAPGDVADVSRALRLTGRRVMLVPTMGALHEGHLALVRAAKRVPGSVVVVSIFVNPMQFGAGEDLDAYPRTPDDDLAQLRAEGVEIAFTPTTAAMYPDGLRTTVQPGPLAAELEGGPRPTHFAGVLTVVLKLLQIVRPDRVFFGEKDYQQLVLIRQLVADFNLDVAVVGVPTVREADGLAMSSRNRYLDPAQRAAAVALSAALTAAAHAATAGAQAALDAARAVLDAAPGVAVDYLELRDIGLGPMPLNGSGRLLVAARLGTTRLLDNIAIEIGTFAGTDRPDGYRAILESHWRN
With `O=C1c2ccccc2NC(c2cccc(F)c2)N1Cc1ccco1` (stereo unspecified), the inhibition was 0%.
To `CCN(CC)S(=O)(=O)c1ccc(F)cc1` belongs 0%; to `CCOC(=O)COc1ccc(S(=O)(=O)Nc2ccc3c(c2)OCO3)cc1`, 2%; to `O=S(=O)(NCc1ccc(Cl)cc1)c1cnc[nH]1`, 0%.
As for `O=C(c1ccncc1)N1CCN(C(=O)c2cccs2)CC1`, the figure is 6%.
Regarding `CCOC(=O)c1cccc(NC2c3ccccc3C(=O)N2Cc2ccco2)c1` (stereo unspecified), the inhibition is 7%.
Regarding `CC(=O)OC(C(=O)NC1CCCCC1)c1ccncc1` (stereo unspecified), the inhibition is 10%.
For `COc1cccc(Nc2nnc(SCC(=O)N3CC(C)OC(C)C3)s2)c1` (stereo unspecified), the inhibition was 2%.
To `CCCn1nc(CC(=O)O)c2ccccc2c1=O` belongs 0%; to `CCOC(=O)C(CC)Sc1nc2c(c(=O)[nH]c(=O)n2C)n1C/C=C(/C)Cl` (stereo unspecified), 8%; to `COCCn1nnnc1CN(CCCN1CCOCC1)Cc1cc2c(C)ccc(C)c2[nH]c1=O`, 0%.
To `Cc1cc(C)cc(Nc2ncc3c(n2)CC(c2ccco2)CC3=O)c1` (stereo unspecified) belongs 3%.
To `COc1cccc(-c2csc3nc[nH]c(=O)c23)c1` belongs 3%; to `Cc1cccc(NC(=O)c2cc(NC(=O)c3ccco3)ccc2Cl)n1`, 0%.
Regarding `COc1ccc2cc(C(c3nnnn3C3CCCCC3)N3CCCCCC3)c3nnnn3c2c1` (stereo unspecified), the inhibition was 3%.
`COc1ccccc1N(CN1CCCC1=O)C(=O)c1c(F)cccc1Cl`: the inhibition was 0%.
To `CC(C)(C)N(Cc1cc2ccccc2[nH]c1=O)C(=O)C1CCCCC1` belongs 3%; to `O=S(=O)(c1ccc(Br)s1)N1CCN(c2ccccc2)CC1`, 0%; to `COc1ccccc1OCC(=O)Nc1cccc(-c2nc3ccccc3o2)c1`, 0%.
To `O=C(c1cc(-c2ccco2)nn1-c1cccc(Cl)c1)N1CCCCC1` belongs 8%; to `O=C(CCSc1nc(-c2ccco2)cc(C(F)(F)F)n1)Nc1ccc2c(c1)OCO2`, 0%.

Usually inhibition stands for the share of the control response that was lost under treatment.
